# Test results reported in PubChem BioAssay (NCATS).
# Inconclusive results are not listed. A number with no mark means an inactive call. Calls of active or inactive are those of the source. The call rests on the fitted dose curve; in most records, active means well fitted inhibition curve with a large enough effect; inconclusive means small, poorly fitted or top-dose-only effect; inactive means flat fitted curve, though single readings scatter.
# Tested on: NIH3T3
# Experiment: Cytotoxic Profiling of Annotated Libraries Using Quantitative High-Throughput Screening (AID 1296008); further: nearly all actives have a fitted effect of over 60% in size
# Details: Five cell lines viability, CellTiter-Glo ATP luminescence, 48-72 h; max response: hits give low values
# Summary of the method: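 Cells exposed to compounds for 48 or 72 hr at 37 degrees Celsius. Viability read as ATP-coupled luminescence with CellTiter-Glo after 10 min at room temperature.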
# On the % scale 0 is the no-effect control and ±100 the full control effect.
Structure (SMILES),max response [%],outcome
COc1ccc(-c2cnc3c(-c4cccc5ncccc45)cnn3c2)cc1,-19.7,–
C/C=C(\C)C(=O)OC1C[C@@]2(COC(C)=O)O[C@H]2/C=C\[C@@]2(C)O[C@@H]2[C@H]2OC(=O)C(COC(C)=O)=C12 (stereo partly drawn),3.22,–
COc1ccc(NC(=O)c2ccc(-c3ccc(C(=N)N)cc3C)cc2)cc1N1CCN(C)CC1,2.92,–
C=C1CCCC2(C)CCC(C(C)(C)OC3OC(C)C(O)C(O)C3OC(=O)/C(C)=C\C)CC12 (stereo not drawn),–,inactive
C=C(CCC1C(C)(O)CCC2C(C)(C)C(O)CCC12C)C(O)CO (stereo not drawn),-4.7,–
O=C(Nc1ccccc1C(=O)Nc1ccc(CCO)cc1)c1ccc([N+](=O)[O-])cc1,–,inactive
O=C([C@@H](Cc1cccc(C(F)(F)F)c1)NS(=O)(=O)c1cc(F)c2c(c1)CCNC2)N1CCCC1,–,inactive
COC(=O)c1ccc2c(c1)[nH]c1ncnc(NCCCN3CCCCC3)c12,–,inactive
CC[C@H](C)/C=C(C)/C=C/C1=CC2=C(Cl)C(=O)[C@](C)(O)[C@H](OC(C)=O)[C@H]2CO1,–,inactive
O=C(Nc1ccc(N(Cc2ccsc2)C(=O)Cn2nnc3ccccc32)cc1)C1CC1,4.89,–
C/C=C(/C)C(=O)OC1C=C2C3C(C)C(C)C(OC(=O)C(C)C(C)O)CC3(C)CCC2(C)C2(C)CC(OC(C)=O)C3C(C)(C)C(O)C(=O)CC3(C)C12 (stereo not drawn),-9.86,–
CC(=O)NC[C@H]1CN(c2ccc(N3CCSCC3)c(F)c2)C(=O)O1,–,inactive
Cc1ccc(OC[C@H](O)[C@H](C)NC(C)C)c2c1CCC2,0.0465,–
O=C(NCC1CCN(Cc2cccc(Cl)c2)CC1)[C@@H]1CCCN(c2ncnc3c2nc2n3CCCC2)C1,–,inactive
CNCCC(c1cccs1)c1ccc(O)c2ccccc12 (stereo not drawn),–,inactive
CCC/C=C/C(=O)O[C@H]1CC(C)(C)CC2[C@@]13[C@H](O)C[C@]1(C)[C@@]2(CCC2[C@@]4(C)CC[C@H](O[C@@H]5O[C@H](C(=O)O)[C@@H](O)[C@H](O[C@@H]6O[C@H](CO)[C@H](O)[C@H](O)[C@H]6O[C@@H]6O[C@@H](C)[C@H](O)[C@@H](O)[C@H]6O[C@@H]6OC[C@](O)(CO)[C@H]6O)[C@H]5O[C@@H]5O[C@H](CO)[C@H](O)[C@H](O)[C@H]5O)C(C)(C)C4CC[C@]21C)O[C@H]3O (stereo partly drawn),3.59,–
C=C1CC2OC(=O)C(=C)C2C(O)/C=C(\C)CCC1O (stereo not drawn),-10.3,–

Structure (SMILES),max response [%],outcome
C[C@@H](NC(=O)c1ccc(C#Cc2cccc(F)c2)cn1)C(C)(C)O,2.74,–
CN(C)CCOc1cc(NS(=O)(=O)c2c(Cl)cc(C(F)(F)F)cc2Cl)ccc1Cl,–,inactive
CC(=O)O[C@@H]1CC[C@@]2(C)[C@H](CC[C@@H]3[C@@H]2C[C@H](OC(C)=O)[C@]2(C)[C@@H](C(C)=O)CC[C@@H]32)C1,-22.7,–
CC1=C2C[C@@]3(C)C(CCC[C@@H]3C)C(O)C2OC1=O (stereo partly drawn),–,inactive
CNCCCC1(c2ccccc2)OC(C)(C)c2ccccc21 (stereo not drawn),–,inactive
O=S1(=O)CCN(Cc2cc(NCC3CCOCC3)c3[nH]c(-c4ccccc4)cc3c2)CC1,-21.1,–
CCCNCCc1ccc(NS(=O)(=O)c2ccc(OC(F)(F)F)cc2)cc1,–,inactive
CC(=O)OCC(=O)[C@@]12O[C@@H]1C[C@H]1[C@@H]3CC=C4C[C@@H](O)CC[C@]4(C)[C@H]3CC[C@@]12C,–,inactive
CC#CCn1c(N2CCCC(N)C2)nc2c1c(=O)n(Cc1nc(C)c3ccccc3n1)c(=O)n2C (stereo not drawn),–,inactive
COc1ccc2c(NC(=O)Nc3cccc(C(F)(F)F)n3)ccnc2c1,-6.75,–
CC(C)(C)c1ccc(C(=O)Nc2cn3cc(-n4ccnc4)ccc3n2)cc1,-1.43,–
CCOC(=O)N1CCC(N2CCC[C@@H](NC(=O)c3ccccc3C)C2)CC1,–,inactive
Cc1nc(C(=O)N2CCC[C@H]2Cc2nnc(-c3ccccc3)o2)c(-c2ccccc2F)s1,4.09,–
CC(=O)c1c(C)cc2cccc(O)c2c1O[C@@H]1O[C@H](CO)[C@@H](O)[C@H](O)[C@H]1O,-3.48,–
CCCn1cc2c(nc(NC(=O)Nc3ccc(OC)cc3)n3nc(-c4ccco4)nc23)n1,–,inactive
O=C(O)c1cc(N(Cc2ccc(C3CCCCC3)cc2)C(=O)c2ccc(Oc3ccccc3)cc2)ccc1O,-0.211,–
